# Test results reported in PubChem BioAssay (NCATS).
# Results filed as inconclusive are left out. Activity calls are given as the source filed them. Unless noted, the call rests on the fitted dose curve.
# Experiments:
# [1] = Dual reporter qHTS for antagonist of Pregnane X Receptor (hPXR) against the NCATS DSHEA and TCM libraries: Fluorescence Readout (AID 1920061; active means well fitted curve in the direction sought with a large enough effect; an effect the other way counts as inactive or inconclusive; further: 0% is about no effect)
# How it was run: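 Antagonist mode: rifampicin 2 uM final co-added with compounds to hPXR-LucHepG2 cells for 24 h at 37C. Viability by CellTiter-Fluor, Ex/Em 405/540 nm, 1 h; reporter by ONE-Glo luminescence.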
# [2] = qHTS drug screen for cell cycle checkpoint inhibitors in PARPi-resistant BRCA-mutant ovarian cancer cell lines. (AID 1963452); details: PEO1/OlaR viability, CellTiter-Glo luminescence, 96 h, stronger effect = lower value
# How it was run: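 PEO1, PEO4 and PEO1/OlaR ovarian cancer cells, 600 per well, exposed 96 h at 37C to a dilution series. Viability read by CellTiter-Glo luminescence, normalized to DMSO and empty wells; activity summarized as Z-AUC.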
# [3] = qHTS for identification of novel therapeutic agents for treatment of microphthalmiaassociated transcription factor (MiT) renal cell carcinoma (RCC) (AID 1963991); details: CellTiter-Glo, 48 h, stronger effect = lower value
# How it was run: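 Three TFE3-fusion RCC cell lines (UOK109, UOK124, UOK145), 500 cells/well, were exposed to the 1912-compound MIPE 4.0 library for 48 hours at 37 C. Viability was read by CellTiter-Glo luminescence, normalised to DMSO (100%) and empty wells (0%), with 11-concentration curve fits.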
# [4] = qHTS profiling for inhibitors of Plasmodium falciparum proliferation (AID 504749; active means well fitted curve in the direction sought with a large enough effect; an effect the other way counts as inactive or inconclusive; further: potency means the concentration at half of the fitted maximal effect; nearly all actives have a fitted effect of over 60% in size); details: P. falciparum in erythrocytes, SYBR Green DNA, 72 h
# How it was run: (§1)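 Three-day growth assay of blood-stage parasites in erythrocytes (0.3% parasitemia, 2.5% hematocrit) at 37 C, 5% CO2, quantified by SYBR Green DNA staining after overnight detergent lysis.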
# [5] = system: 3D7; test: as above; details: P. falciparum in erythrocytes, SYBR Green DNA, 72 h; series mostly up to 28.7 µM
# How it was run: as §1
# [6] = system: 7G8; test: as above; details: P. falciparum in erythrocytes, SYBR Green DNA, 72 h; series mostly up to 28.7 µM
# How it was run: as §1
# [7] = system: AA1029; test: as above; details: P. falciparum in erythrocytes, SYBR Green DNA, 72 h; series mostly up to 28.7 µM
# How it was run: as §1
# [8] = system: AS120; test: as above; details: P. falciparum in erythrocytes, SYBR Green DNA, 72 h; series mostly up to 28.7 µM
# How it was run: as §1
# [9] = system: ATS189; test: as above; details: P. falciparum in erythrocytes, SYBR Green DNA, 72 h; series mostly up to 28.7 µM
# How it was run: as §1
# [10] = system: ATS95; test: as above; details: P. falciparum in erythrocytes, SYBR Green DNA, 72 h; series mostly up to 28.7 µM
# How it was run: as §1
# [11] = system: C2A; test: as above; details: P. falciparum in erythrocytes, SYBR Green DNA, 72 h; series mostly up to 28.7 µM
# How it was run: as §1
# [12] = system: CP185; test: as above; details: P. falciparum in erythrocytes, SYBR Green DNA, 72 h; series mostly up to 28.7 µM
# How it was run: as §1
# [13] = system: CP191; test: as above; details: P. falciparum in erythrocytes, SYBR Green DNA, 72 h; series mostly up to 28.7 µM
# How it was run: as §1
# [14] = system: CP192; test: as above; details: P. falciparum in erythrocytes, SYBR Green DNA, 72 h; series mostly up to 28.7 µM
# How it was run: as §1
# [15] = system: CP194; test: as above; details: P. falciparum in erythrocytes, SYBR Green DNA, 72 h; series mostly up to 28.7 µM
# How it was run: as §1
# [16] = system: CP201; test: as above; details: P. falciparum in erythrocytes, SYBR Green DNA, 72 h; series mostly up to 28.7 µM
# How it was run: as §1
# [17] = system: CP203; test: as above; details: P. falciparum in erythrocytes, SYBR Green DNA, 72 h; series mostly up to 28.7 µM
# How it was run: as §1
# [18] = system: CP211; test: as above; details: P. falciparum in erythrocytes, SYBR Green DNA, 72 h; series mostly up to 28.7 µM
# How it was run: as §1
# [19] = system: CP215; test: as above; details: P. falciparum in erythrocytes, SYBR Green DNA, 72 h; series mostly up to 28.7 µM
# How it was run: as §1
# [20] = system: CP217; test: as above; details: P. falciparum in erythrocytes, SYBR Green DNA, 72 h; series mostly up to 28.7 µM
# How it was run: as §1
# [21] = measured here: PEO1 parental Z-AUC
# [22] = TFE3-RCC UOK109 viability, measured here: UOK109 Z-AUC
# [23] = TFE3-RCC viability, measured here: UOK124 Z-AUC
# [24] = TFE3-RCC viability, measured here: UOK145 Z-AUC
compound,measurement,setting,value
O=C(O)c1cccnc1,outcome,[1],inactive
same,Z-AUC,[2],0.136 (inactive)
same,Z-AUC,[2]; [21],-0.782
same,Z-AUC,[2]; measured here: PEO4 Z-AUC,-0.146
same,z-score,[3]; [22],0.704
same,z-score,[3]; [23],0.528
same,z-score,[3]; [24],0.253
CCC(=O)O[C@]1(C(=O)CCl)[C@@H](C)C[C@H]2[C@@H]3CCC4=CC(=O)C=C[C@]4(C)[C@@]3(F)[C@@H](O)C[C@@]21C,Z-AUC,[2],-0.206 (inactive)
same,Z-AUC,[2]; [21],0.492
same,Z-AUC,[2]; measured here: PEO4 Z-AUC,-0.658
NC(=O)c1cccc(N)c1,Z-AUC,[2],1.42 (inactive)
same,Z-AUC,[2]; [21],1.33
same,Z-AUC,[2]; measured here: PEO4 Z-AUC,0.943
COc1ccc2cc3[n+](cc2c1OC)CCc1cc2c(cc1-3)OCO2,outcome,[1],inactive
same,Z-AUC,[2],0.64 (inactive)
same,Z-AUC,[2]; [21],-0.712
same,Z-AUC,[2]; measured here: PEO4 Z-AUC,0.437
same,Potency,[4]; parasite line A,447 nM (active)
same,Potency,[4]; parasite line B,1260 nM (active)
same,Potency,[5],2 µM (active)
same,Potency,[6],282 nM (active)
same,Potency,[7],708 nM (active)
same,Potency,[8],1.26 µM (active)
same,Potency,[9],1.41 µM (active)
same,Potency,[10],1.12 µM (active)
same,Potency,[11],1 µM (active)
same,Potency,[12],708 nM (active)
same,Potency,[13],891 nM (active)
same,Potency,[14],849 nM (active)
same,Potency,[15],2.13 µM (active)
same,Potency,[16],1.69 µM (active)
same,Potency,[17],1.07 µM (active)
same,Potency,[18],757 nM (active)
same,Potency,[19],953 nM (active)
same,Potency,[20],1.41 µM (active)
COc1cc2nc(N3CCCN(C)CC3)nc(NC3CCN(Cc4ccccc4)CC3)c2cc1OC,Z-AUC,[2],0.899 (inactive)
same,Z-AUC,[2]; [21],0.933
same,Z-AUC,[2]; measured here: PEO4 Z-AUC,0.922
CCCCS(=N)(=O)CCC(N)C(=O)O (stereo not given),Z-AUC,[2],-0.0852 (inactive)
same,Z-AUC,[2]; [21],0.0714
same,Z-AUC,[2]; measured here: PEO4 Z-AUC,0.126
same,z-score,[3]; [22],0.217
same,z-score,[3]; [23],0.527
same,z-score,[3]; [24],0.0952
O=S(=O)(c1cccc2cnccc12)N1CCCNCC1,Z-AUC,[2],-0.00128 (inactive)
same,Z-AUC,[2]; [21],-0.265
same,Z-AUC,[2]; measured here: PEO4 Z-AUC,0.443
CCCCc1oc2ccc(NS(C)(=O)=O)cc2c1C(=O)c1ccc(OCCCN(CCCC)CCCC)cc1,Z-AUC,[2],0.47 (inactive)
same,Z-AUC,[2]; [21],-0.173
same,Z-AUC,[2]; measured here: PEO4 Z-AUC,-0.237
O=C(O)C1CCCN(CCC=C(c2ccccc2)c2ccccc2)C1 (stereo not given),Z-AUC,[2],1.76 (inactive)
same,Z-AUC,[2]; [21],1.39
same,Z-AUC,[2]; measured here: PEO4 Z-AUC,1.34
CC(C)(C)NC(=O)[C@H]1CC[C@H]2[C@@H]3CC[C@H]4NC(=O)C=C[C@]4(C)[C@H]3CC[C@]12C,Z-AUC,[2],1.47 (inactive)
same,Z-AUC,[2]; [21],1.04
same,Z-AUC,[2]; measured here: PEO4 Z-AUC,1.46
O=C(O)c1ccc(-n2nc(-c3ccccc3O)nc2-c2ccccc2O)cc1,Z-AUC,[2],0.434 (inactive)
same,Z-AUC,[2]; [21],-0.254
same,Z-AUC,[2]; measured here: PEO4 Z-AUC,-0.47
CCN(CC)CCn1c(=O)c(Cc2ccc(OC)cc2)nc2ccccc21,Z-AUC,[2],0.658 (inactive)
same,Z-AUC,[2]; [21],1.23
same,Z-AUC,[2]; measured here: PEO4 Z-AUC,1.19
CCCOc1ccc(C(=O)OCCN(CC)CC)cc1N,Z-AUC,[2],1.6 (inactive)
same,Z-AUC,[2]; [21],1
same,Z-AUC,[2]; measured here: PEO4 Z-AUC,0.987
NS(=O)(=O)c1cc2c(cc1Cl)NC(C(Cl)Cl)NS2(=O)=O (stereo not given),Z-AUC,[2],0.208 (inactive)
same,Z-AUC,[2]; [21],0.729
same,Z-AUC,[2]; measured here: PEO4 Z-AUC,0.959
same,z-score,[3]; [22],0.286
same,z-score,[3]; [23],0.327
same,z-score,[3]; [24],0.519
CC(=O)CC(c1ccccc1)c1c(O)c2ccccc2oc1=O (stereo not given),Z-AUC,[2],1.13 (inactive)
same,Z-AUC,[2]; [21],1.51
same,Z-AUC,[2]; measured here: PEO4 Z-AUC,1.67
OCc1ccc(-c2nn(Cc3ccccc3)c3ccccc23)o1,Z-AUC,[2],0.562 (inactive)
same,Z-AUC,[2]; [21],1.06
same,Z-AUC,[2]; measured here: PEO4 Z-AUC,0.997
Cc1nnc(C(=O)NC(C)(C)c2nc(C(=O)NCc3ccc(F)cc3)c(O)c(=O)n2C)o1,Z-AUC,[2],-0.384 (inactive)
same,Z-AUC,[2]; [21],-0.195
same,Z-AUC,[2]; measured here: PEO4 Z-AUC,-0.396
same,z-score,[3]; [22],0.782
same,z-score,[3]; [23],0.249
same,z-score,[3]; [24],1.94
CO[C@@]12[C@H](COC(N)=O)C3=C(C(=O)C(C)=C(N)C3=O)N1C[C@@H]1N[C@@H]12,Z-AUC,[2],0.952 (inactive)
same,Z-AUC,[2]; [21],0.894
same,Z-AUC,[2]; measured here: PEO4 Z-AUC,1.04
CC(=O)[C@H]1CC[C@H]2[C@@H]3CC=C4C[C@@H](O)CC[C@]4(C)[C@H]3CC[C@]12C,Z-AUC,[2],1.05 (inactive)
same,Z-AUC,[2]; [21],0.974
same,Z-AUC,[2]; measured here: PEO4 Z-AUC,0.706
same,z-score,[3]; [22],0.424
same,z-score,[3]; [23],0.52
same,z-score,[3]; [24],0.375
COC(c1ccccc1)(c1ccccc1)[C@H](Oc1nc(C)cc(C)n1)C(=O)O,Z-AUC,[2],1.02 (inactive)
same,Z-AUC,[2]; [21],1.24
same,Z-AUC,[2]; measured here: PEO4 Z-AUC,1.24
COc1cc2ncnc(Nc3cccc(Cl)c3)c2cc1OC,Z-AUC,[2],0.0605 (inactive)
same,Z-AUC,[2]; [21],0.96
same,Z-AUC,[2]; measured here: PEO4 Z-AUC,0.239
NNC(=O)c1ccncc1,outcome,[1],inactive
same,Z-AUC,[2],0.416 (inactive)
same,Z-AUC,[2]; [21],1.78
same,Z-AUC,[2]; measured here: PEO4 Z-AUC,1.56
same,z-score,[3]; [22],1.86
same,z-score,[3]; [23],0.222
same,z-score,[3]; [24],0.436
